Measurements published in PubChem BioAssay (EPA / NIEHS).
The source made the active and inactive calls. Rule for the calls: active = hit-call score of the fitted dose curve at least 0.9, where 1 is the maximum; inactive = score below 0.9.

Columns and labels:
Settings in all cases: mRNA level, 48 h; actives raise or lower the signal
[1] = read-out: ABC Transporter (ABCC3), ABCC3 (gene 8714); test: LTEA_HepaRG_ABCC3: Life Technologies and Expression Analysis (LTEA) Assay for ABC Transporter (ABCC3) using HepaRG (AID 2283462)
Outline: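 Differentiated human HepaRG cells exposed 48 h in serum-free induction medium, 0.5% DMSO vehicle, 8-point half-log series to 100 uM in duplicate. ABCC3 mRNA by qRT-PCR, normalised to ACTB, GAPDH, POLR2A; bidirectional fit vs DMSO.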

[2] = read-out: ABC Transporter (ABCB11), ABCB11 (gene 8647); test: LTEA_HepaRG_ABCB11: Life Technologies and Expression Analysis (LTEA) Assay for ABC Transporter (ABCB11) using HepaRG (AID 2283463)
Outline: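 Using HepaRG cultures held in 0.5% DMSO, chemicals were tested at half-log dilutions from 100 uM for 48 h. Induction or suppression of ABCB11 mRNA, normalized to ACTB, GAPDH and POLR2A, was fitted bidirectionally against vehicle.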

[3] = read-out: ABC Transporter (ABCC2), ABCC2 (gene 1244); test: LTEA_HepaRG_ABCC2: Life Technologies and Expression Analysis (LTEA) Assay for ABC Transporter (ABCC2) using HepaRG (AID 2283464)
Outline: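 Differentiated HepaRG cells in serum-free induction medium exposed 48 h to eight half-log concentrations up to 100 uM, 0.5% DMSO, in duplicate. ABCC2 mRNA measured by qRT-PCR (TaqMan, Fluidigm), normalized to ACTB, GAPDH and POLR2A. Fitted in both directions against DMSO.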

[4] = read-out: Broad substrate specificity ATP-binding cassette transporter ABCG2 (Homo sapiens) (UniProt Q9UNQ0); test: LTEA_HepaRG_ABCG2: Life Technologies and Expression Analysis (LTEA) Assay for ABC Transporter (ABCG2) using HepaRG (AID 2283465)
Outline: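 Gene expression of ABCG2 in HepaRG liver cells is quantified by qRT-PCR following 48 h exposure across an eight-point series topping at 100 uM. Values come from bidirectional fitting relative to DMSO vehicle.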

[5] = read-out: ATP-citrate lyase (ACLY), ACLY (gene 47); test: LTEA_HepaRG_ACLY: Life Technologies and Expression Analysis (LTEA) Assay for ATP-citrate lyase (ACLY) using HepaRG (AID 2283466)
Outline: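 ACLY expression changes in human HepaRG liver cells are quantified by qRT-PCR after 48 h exposure to test chemicals (maximum 100 uM, half-log steps). Values are fitted in both directions relative to 0.5% DMSO vehicle.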

[6] = read-out: Peroxisomal acyl-coenzyme A oxidase 1 (ACOX1) gene, ACOX1 (gene 51); test: LTEA_HepaRG_ACOX1: Life Technologies and Expression Analysis (LTEA) Assay for Peroxisomal acyl-coenzyme A oxidase 1 (ACOX1) gene using HepaRG (AID 2283467)
Outline: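 Human HepaRG hepatic cultures, 48 h treatment with test chemicals up to 100 uM. ACOX1 expression read by qRT-PCR relative to 0.5% DMSO vehicle.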

[7] = read-out: Alkaline Phosphatase, Placental (ALPP) gene, ALPP (gene 250); test: LTEA_HepaRG_ALPP: Life Technologies and Expression Analysis (LTEA) Assay for Alkaline Phosphatase, Placental (ALPP) gene using HepaRG (AID 2283468)
Outline: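 HepaRG cells plated 48 h, then exposed in duplicate for 48 h in serum-free induction medium to 8-point half-log series from 100 uM in 0.5% DMSO. ALPP mRNA by TaqMan qRT-PCR, normalized to ACTB/GAPDH/POLR2A; bidirectional fit versus DMSO.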

[8] = read-out: Bcl-2 (BAD) gene, BAD (gene 572); test: LTEA_HepaRG_BAD: Life Technologies and Expression Analysis (LTEA) Assay for Bcl-2 (BAD) gene using HepaRG (AID 2283469)
Outline: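 Activity values reflect up- or down-regulation of BAD mRNA in human HepaRG hepatic cells treated 48 h in serum-free medium, with eight-point half-log dosing capped at 100 uM and 0.5% DMSO vehicle.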

[9] = read-out: Bcl-2 (BAX) gene, BAX (gene 581); test: LTEA_HepaRG_BAX: Life Technologies and Expression Analysis (LTEA) Assay for Bcl-2 (BAX) gene using HepaRG (AID 2283470)
Outline: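 Cells were thawed, plated for 48 h, moved to serum-free induction medium and dosed for 48 h (highest concentration 100 uM, half-log steps, 0.5% DMSO). Total RNA was then analysed for BAX expression by qRT-PCR.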

BCL2L11 (gene 10018) = test: LTEA_HepaRG_BCL2L11: Life Technologies and Expression Analysis (LTEA) Assay for Bcl-2 (BCL2L11) gene using HepaRG (AID 2283473)
Outline: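 Differentiated human HepaRG cells were exposed 48 h in serum-free induction medium to eight half-log concentrations up to 100 uM in 0.5% DMSO, in duplicate. BCL2L11 mRNA was quantified by TaqMan qRT-PCR, normalized to ACTB, GAPDH and POLR2A; induction or repression fitted versus DMSO.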

[10] = read-out: Apolipoprotein A-V (APOA5) gene, APOA5 (gene 116519); test: LTEA_HepaRG_APOA5: Life Technologies and Expression Analysis (LTEA) Assay for Apolipoprotein A-V (APOA5) gene using HepaRG (AID 2283474)
Outline: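 Differentiated HepaRG cells in serum-free induction medium, exposed 48 h in duplicate to eight half-log concentrations topping at 100 uM (0.5% DMSO). APOA5 mRNA by Fluidigm TaqMan qRT-PCR, normalized to ACTB, GAPDH and POLR2A; bidirectional fit versus DMSO.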

[11] = read-out: Apoptosis regulator Bcl-2 (Homo sapiens) (UniProt P10415); test: LTEA_HepaRG_BCL2: Life Technologies and Expression Analysis (LTEA) Assay for Bcl-2 gene using HepaRG (AID 2283475)
Outline: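 Plated human HepaRG cells are exposed to test chemicals for 48 h across eight concentrations from 100 uM downward in half-log steps (0.5% DMSO). BCL2 expression is then measured by qRT-PCR with housekeeping normalisation and fitted bidirectionally against vehicle.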

[12] = read-out: Bcl-2 (BID) gene, BID (gene 637); test: LTEA_HepaRG_BID: Life Technologies and Expression Analysis (LTEA) Assay for Bcl-2 (BID) gene using HepaRG (AID 2283476)
Outline: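 Cells are plated, cultured 48 h, switched to serum-free induction medium, then dosed 48 h (100 uM top, half-log steps, 0.5% DMSO). RNA is isolated and BID expression read by qRT-PCR.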

Caspase-3 (Homo sapiens) = Caspase-3 (Homo sapiens) (UniProt P42574); test: LTEA_HepaRG_CASP3: Life Technologies and Expression Analysis (LTEA) Assay for cysteine-aspartic acid protease (CASP3) using HepaRG (AID 2283477)
Outline: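 Differentiated HepaRG cells, plated 48 h, were treated in duplicate in serum-free induction medium for 48 h with eight half-log concentrations up to 100 uM in 0.5% DMSO. CASP3 mRNA measured by qRT-PCR, normalized to ACTB, GAPDH, POLR2A.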

[13] = read-out: Cytochrome P450 (CYP24A1), CYP24A1 (gene 1591); test: LTEA_HepaRG_CYP24A1: Life Technologies and Expression Analysis (LTEA) Assay for Cytochrome P450 (CYP24A1) using HepaRG (AID 2283478)
Outline: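 HepaRG cells plated 48 h, then exposed in duplicate in serum-free induction medium for 48 h to 8-point half-log series from 100 uM in 0.5% DMSO. CYP24A1 mRNA by Fluidigm qRT-PCR, normalized to ACTB, GAPDH, POLR2A; bidirectional fit versus DMSO.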

[14] = read-out: Cytochrome P450 (CYP1A2), CYP1A2 (gene 1544); test: LTEA_HepaRG_CYP1A2: Life Technologies and Expression Analysis (LTEA) Assay for Cytochrome P450 (CYP1A2) using HepaRG (AID 2283479)
Outline: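 Differentiated human HepaRG cells in serum-free induction medium exposed 48 hours in duplicate to 8 half-log concentrations from 100 uM, 0.5% DMSO. CYP1A2 mRNA quantified by qRT-PCR, normalized to ACTB, GAPDH and POLR2A; bidirectional fitting versus DMSO.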

[15] = read-out: cysteine-aspartic acid protease (CASP8), CASP8 (gene 841); test: LTEA_HepaRG_CASP8: Life Technologies and Expression Analysis (LTEA) Assay for cysteine-aspartic acid protease (CASP8) using HepaRG (AID 2283480)
Outline: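 Concentration-response in duplicate up to 100 uM (half-log steps, 0.5% DMSO) on differentiated HepaRG cultures for 48 h. Expression change of CASP8 mRNA is determined by TaqMan qRT-PCR with housekeeping-gene normalization.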

[16] = read-out: Cytochrome P450 (CYP2B6), CYP2B6 (gene 1555); test: LTEA_HepaRG_CYP2B6: Life Technologies and Expression Analysis (LTEA) Assay for Cytochrome P450 (CYP2B6) using HepaRG (AID 2283481)
Outline: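 Differentiated human HepaRG cells in serum-free induction medium, dosed in duplicate for 48 h over 8 half-log concentrations topping at 100 uM (0.5% DMSO). CYP2B6 mRNA measured by TaqMan qRT-PCR, normalized to ACTB, GAPDH, POLR2A; bidirectional fit versus DMSO.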

[17] = read-out: Alpha-fetoprotein (AFP) gene, AFP (gene 174); test: LTEA_HepaRG_AFP: Life Technologies and Expression Analysis (LTEA) Assay for Alpha-fetoprotein (AFP) gene using HepaRG (AID 2283472)
Outline: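 Chemicals were tested on differentiated HepaRG cells for 48 hours at eight concentrations up to 100 uM, with 0.5% DMSO as vehicle. AFP expression was then quantified by qRT-PCR and analyzed for gain or loss relative to DMSO.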

[18] = read-out: adenosine kinase (ADK) gene, ADK (gene 132); test: LTEA_HepaRG_ADK: Life Technologies and Expression Analysis (LTEA) Assay for adenosine kinase (ADK) gene using HepaRG (AID 2283471)
Outline: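 Following 48 h exposure of HepaRG cells in 0.5% DMSO (top concentration 100 uM, duplicate wells), ADK mRNA induction or suppression was measured by qRT-PCR, normalised to ACTB/GAPDH/POLR2A, and fitted bidirectionally relative to vehicle.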

Measured: AC50

Broad substrate specificity ATP-binding cassette transporter ABCG2 (Homo sapiens), sequence (Q9UNQ0 whole entry, looked up): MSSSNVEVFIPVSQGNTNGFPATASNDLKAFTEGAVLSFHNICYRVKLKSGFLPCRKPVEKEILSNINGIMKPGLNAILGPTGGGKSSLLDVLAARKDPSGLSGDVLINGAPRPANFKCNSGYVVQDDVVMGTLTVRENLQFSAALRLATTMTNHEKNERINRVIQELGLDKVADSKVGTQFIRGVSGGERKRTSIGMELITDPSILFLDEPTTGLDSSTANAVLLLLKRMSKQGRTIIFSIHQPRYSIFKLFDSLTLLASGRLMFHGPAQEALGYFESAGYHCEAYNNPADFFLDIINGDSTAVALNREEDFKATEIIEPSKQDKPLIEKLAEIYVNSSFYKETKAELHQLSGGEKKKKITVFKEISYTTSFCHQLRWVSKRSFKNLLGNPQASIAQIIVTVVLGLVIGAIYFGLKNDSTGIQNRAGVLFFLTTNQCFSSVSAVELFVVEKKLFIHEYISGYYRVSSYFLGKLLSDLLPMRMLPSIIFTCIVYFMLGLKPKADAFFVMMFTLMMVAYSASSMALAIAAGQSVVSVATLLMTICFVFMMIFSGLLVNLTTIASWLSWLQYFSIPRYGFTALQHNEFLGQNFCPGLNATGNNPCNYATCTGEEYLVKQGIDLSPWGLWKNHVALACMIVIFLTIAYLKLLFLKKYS
Apoptosis regulator Bcl-2 (Homo sapiens), sequence (P10415 whole entry, looked up): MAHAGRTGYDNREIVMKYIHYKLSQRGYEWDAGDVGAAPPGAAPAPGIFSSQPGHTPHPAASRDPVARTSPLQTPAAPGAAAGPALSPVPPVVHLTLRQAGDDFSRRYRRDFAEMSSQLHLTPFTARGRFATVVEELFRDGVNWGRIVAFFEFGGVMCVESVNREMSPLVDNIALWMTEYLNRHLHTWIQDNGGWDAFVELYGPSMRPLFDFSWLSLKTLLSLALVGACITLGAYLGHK
Caspase-3 (Homo sapiens), sequence (P42574 whole entry, looked up): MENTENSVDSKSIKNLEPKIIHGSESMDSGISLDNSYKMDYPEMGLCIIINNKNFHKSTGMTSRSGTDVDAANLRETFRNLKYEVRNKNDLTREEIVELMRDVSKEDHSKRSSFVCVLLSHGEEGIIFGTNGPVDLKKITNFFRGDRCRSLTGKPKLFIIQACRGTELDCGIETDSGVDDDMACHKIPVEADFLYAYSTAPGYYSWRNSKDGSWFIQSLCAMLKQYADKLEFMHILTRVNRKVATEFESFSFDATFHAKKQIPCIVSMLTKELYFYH

O=c1[nH]sc2ccccc12
inactive: [1] | [2] | [3] | [4] | [5] | [6] | [7] | [8] | [9] | BCL2L11 (gene 10018) | [10] | [11] | [12] | Caspase-3 (Homo sapiens) | [13] | [15] | [16]
active: [14] 80.3 µM

CN1C(=O)CC[C@H]1c1cccnc1
active: [14] 91.4 µM
inactive: [1] | [2] | [3] | [4] | [5] | [6] | [7] | [8] | [9] | [17] | BCL2L11 (gene 10018) | [10] | [11] | [12] | Caspase-3 (Homo sapiens) | [13] | [15] | [16]

COCC(C)OCC(C)OCC(C)O (configuration not stated)
active: [16] 25.8 µM
inactive: [1] | [2] | [3] | [4] | [5] | [6] | [7] | [8] | [9] | [18] | [17] | BCL2L11 (gene 10018) | [10] | [11] | [12] | Caspase-3 (Homo sapiens) | [13] | [14] | [15]

Cc1ccc2oc(CN(Cc3ccccc3)C(=O)Nc3c(F)cc(F)cc3F)c(-c3ccc(Cl)cc3)c2c1
active: [3] 13.7 µM | [4] 17.6 µM | [10] 44.2 µM | [11] 44.2 µM | [16] 77 µM
inactive: [1] | [2] | [5] | [6] | [7] | [8] | [9] | BCL2L11 (gene 10018) | [12] | Caspase-3 (Homo sapiens) | [13] | [15]

O=CCCCC=O
inactive: [1] | [2] | [3] | [4] | [5] | [6] | [7] | [8] | [9] | [17] | BCL2L11 (gene 10018) | [10] | [11] | [12] | Caspase-3 (Homo sapiens) | [13] | [14] | [15] | [16]

c1ccc(C[n+]2cccc3ccccc32)cc1
inactive: [3] | [5] | [8] | [18] | [12] | Caspase-3 (Homo sapiens) | [13] | [14] | [15]
active: [1] 23.2 µM | [2] 31.3 µM | [4] 3.93 µM | [7] 13 µM | [9] 69.4 µM | [17] 35 µM | BCL2L11 (gene 10018) 32.4 µM | [10] 31.4 µM | [11] 35.1 µM | [16] 50 µM
